Measured values from PubChem BioAssay (NCI).
About 79,000 compounds went through this panel and 15% of them were active in at least one assay; those are over-represented in the sample as a whole. The source made the active and inactive calls. No stated cut-off is given here; in the data, active means growth inhibition above about 70%; inactive means the rest.

Key:
[1] = NCI Yeast Anticancer Drug Screen. Data for the rad52 strain (AID 147);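 further: 0% = growth of vehicle-treated control cultures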; conditions: S. cerevisiae rad52 mutant growth inhibition, stronger effect = higher value
Procedure, shortened: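 Here a repair-compromised yeast strain receives each compound; its growth is then quantified and normalised to vehicle-only controls.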

[2] = NCI Yeast Anticancer Drug Screen. Data for the wt1 strain (AID 149);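 further: 0% = growth of vehicle-treated wt1 cultures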; conditions: S. cerevisiae wt1 strain (SPY 50644) growth inhibition, stronger effect = higher value
Procedure, shortened: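 Growth inhibition read against vehicle controls after compound exposure of the wt1 yeast strain.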

[3] = NCI Yeast Anticancer Drug Screen. Data for the rad50EPP+ strain (AID 151);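 further: 0% = growth of vehicle-treated control cultures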; conditions: S. cerevisiae rad50 mutant strain, stronger effect = higher value
Procedure, shortened: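 Read-out is yeast growth inhibition relative to vehicle; cells used were the rad50EPP+ strain.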

[4] = NCI Yeast Anticancer Drug Screen. Data for the mgt1 strain (AID 153); conditions: S. cerevisiae mgt1 mutant growth inhibition, stronger effect = higher value
Procedure, shortened: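 Measured: inhibition of mgt1 yeast growth by compound, normalized to vehicle-treated cultures.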

[5] = NCI Yeast Anticancer Drug Screen. Data for the rad50 strain (AID 155);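 further: 0% = growth of vehicle-only cultures of the same strain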; conditions: S. cerevisiae rad50 strain growth inhibition, stronger effect = higher value
Procedure, shortened: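 Readout: growth inhibition relative to vehicle-treated cultures. Compound exposure was carried out in a genetically defined yeast strain deficient in DNA damage repair.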

[6] = NCI Yeast Anticancer Drug Screen. Data for the mec2-1 strain (AID 157); conditions: S. cerevisiae mec2-1 strain, stronger effect = higher value
Procedure, shortened: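 Using mec2-1 yeast: add compound, measure growth, express inhibition versus vehicle-treated cultures.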

[7] = NCI Yeast Anticancer Drug Screen. Data for the rad14 strain (AID 159);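 further: 0% = growth of vehicle-treated control cultures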; conditions: S. cerevisiae rad14 strain growth inhibition, stronger effect = higher value
Procedure, shortened: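 Growth inhibition vs vehicle controls; genetically altered yeast strain (DNA damage repair defect) treated with test compounds.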

[8] = NCI Yeast Anticancer Drug Screen. Data for the sgs1 mgt1 strain (AID 161);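 further: 0% = growth of cultures given vehicle only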; conditions: S. cerevisiae sgs1 mgt1 strain, stronger effect = higher value
Procedure, shortened: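 Yeast cells carrying a defined DNA-repair defect were exposed to test compounds. Growth inhibition was measured relative to vehicle-treated controls.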

[9] = NCI Yeast Anticancer Drug Screen. Data for the CLN2oe strain (AID 163);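 further: 0% = growth of vehicle-only control cultures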; conditions: S. cerevisiae CLN2oe strain, stronger effect = higher value
Procedure, shortened: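 Whole-cell yeast growth assay. A strain engineered for altered cell-cycle control received compound, and inhibition relative to vehicle-treated cultures was recorded.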

[10] = NCI Yeast Anticancer Drug Screen. Data for the cln2 rad14 strain (AID 165);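 further: 0% = growth equal to vehicle treated cultures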; conditions: S. cerevisiae cln2 rad14 strain, stronger effect = higher value
Procedure, shortened: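 Yeast strain cln2 rad14, bearing defects in cell cycle control and DNA repair, serves as the test system; values reflect growth inhibition compared with vehicle.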

[11] = NCI Yeast Anticancer Drug Screen. Data for the bub3 strain (AID 167); conditions: S. cerevisiae bub3 mutant strain, stronger effect = higher value
Procedure, shortened: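 Readout: yeast growth inhibition, expressed relative to vehicle-only wells. The test organism is a mutant strain from a panel with lesions in DNA repair or checkpoint genes.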

[12] = NCI Yeast Anticancer Drug Screen. Data for the wt2 strain (AID 169);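 further: 0% = growth of vehicle-treated yeast cultures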; conditions: S. cerevisiae wt2 strain growth inhibition, stronger effect = higher value
Procedure, shortened: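 Treated yeast vs. vehicle-treated yeast: growth inhibition determined.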

[13] = NCI Yeast Anticancer Drug Screen. Data for the mlh1 strain (AID 171);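 further: 0% = growth of vehicle-treated control cultures of the same strain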; conditions: S. cerevisiae mlh1 strain growth inhibition, stronger effect = higher value
Procedure, shortened: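 A yeast strain with a defined genetic lesion serves as the test organism. Cultures receive compound or vehicle, and growth is measured.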

[14] = NCI Yeast Anticancer Drug Screen. Data for the sgs1 strain (AID 173);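 further: 0% = growth of vehicle-only control cultures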; conditions: S. cerevisiae sgs1 mutant, stronger effect = higher value
Procedure, shortened: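 A genetically defined yeast mutant is incubated with the test compound, and its growth is compared to that of the same strain given vehicle.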

[15] = NCI Yeast Anticancer Drug Screen. Data for the mlh1 rad18 strain (AID 175); conditions: S. cerevisiae mlh1 rad18 strain growth inhibition, stronger effect = higher value
Procedure, shortened: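 Steps: expose repair-defective yeast to compound; measure growth; express inhibition against vehicle-treated controls.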

[16] = NCI Yeast Anticancer Drug Screen. Data for the rad18 strain (AID 177); conditions: S. cerevisiae rad18 mutant growth inhibition, stronger effect = higher value
Procedure, shortened: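 Measured value is growth inhibition of a yeast strain bearing a DNA repair alteration, referenced to vehicle-treated cells.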

[17] = at 5.0 µM (retest, dose inferred, filed as 0.5)
[18] = at 50.0 µM (retest, dose inferred, filed as 5.0)

Measured: growth inhibition

COc1cc2oc3ccccc3c(=O)c2cc1CSc1ccccc1N
inactive: [1]; at 1.2 µM -1% | [1]; at 3.7 µM 1% | [1]; at 11.0 µM 1% | [1]; at 33.0 µM 8% | [1]; at 100.0 µM 8% | [2]; at 1.2 µM -1% | [2]; at 3.7 µM -1% | [2]; at 11.0 µM -1% | [2]; at 33.0 µM -2% | [2]; at 100.0 µM 0% | [3]; at 1.2 µM -5% | [3]; at 3.7 µM 1% | [3]; at 11.0 µM 4% | [3]; at 33.0 µM 14% | [3]; at 100.0 µM 16% | [4]; at 1.2 µM 1% | [4]; at 3.7 µM 0% | [4]; at 11.0 µM -2% | [4]; at 33.0 µM -2% | [4]; at 100.0 µM 6% | [5]; at 1.2 µM 0% | [5]; at 3.7 µM 0% | [5]; [17] 9% | [5]; at 11.0 µM 1% | [5]; at 33.0 µM 6% | [5]; [18] 26% | [5]; at 50.0 µM 44.9% | [5]; at 100.0 µM 7% | [6]; at 1.2 µM -2% | [6]; at 3.7 µM -1% | [6]; [17] 8% | [6]; at 11.0 µM -1% | [6]; at 33.0 µM 2% | [6]; [18] 8% | [6]; at 50.0 µM -19.2% | [6]; at 100.0 µM 15% | [7]; at 1.2 µM 0% | [7]; at 3.7 µM -6% | [7]; at 11.0 µM -5% | [7]; at 33.0 µM -18% | [7]; at 100.0 µM -16% | [8]; [17] 3% | [8]; [18] 48% | [8]; at 50.0 µM 39.8% | [9]; at 1.2 µM -4% | [9]; at 3.7 µM 3% | [9]; at 11.0 µM -1% | [9]; at 33.0 µM 2% | [9]; at 100.0 µM 3% | [10]; [17] 2% | [10]; [18] 34% | [10]; at 50.0 µM 27.5% | [11]; at 1.2 µM -1% | [11]; at 3.7 µM 2% | [11]; [17] 4% | [11]; at 11.0 µM 35% | [11]; at 33.0 µM 54% | [12]; at 1.2 µM -1% | [12]; at 3.7 µM -2% | [12]; at 11.0 µM -2% | [12]; at 33.0 µM 3% | [12]; at 100.0 µM 7% | [13]; at 1.2 µM -5% | [13]; at 3.7 µM 0% | [13]; at 11.0 µM -1% | [13]; at 33.0 µM 2% | [13]; at 100.0 µM -7% | [14]; at 1.2 µM 1% | [14]; at 3.7 µM 1% | [14]; at 11.0 µM 5% | [14]; at 33.0 µM 15% | [14]; at 100.0 µM 20% | [15]; [17] 15% | [15]; [18] 31% | [15]; at 50.0 µM 39.9% | [16]; at 1.2 µM -14% | [16]; at 3.7 µM -7% | [16]; at 11.0 µM -12% | [16]; at 33.0 µM 8% | [16]; at 100.0 µM 3%
active: [11]; [18] 71% | [11]; at 50.0 µM 72.4% | [11]; at 100.0 µM 74%
